The panel holds about 83,000 compounds, 20% with a hit somewhere; the sample as a whole holds those more often.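 Activity criterion: percent growth below 10, measured after cells in 96-well plates were exposed to a single compound concentration for 48 hours.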 Unmarked numbers belong to inactive results. Active and inactive are the calls of the source.
What was measured:
Assay in all cases: NCI-60 one-dose screen, 48 h (100 = growth as untreated, 0 = no growth, -100 = all killed)
Details in all cases: 10 µM unless noted
[1] = system: HCT-15 colon
[2] = system: HT29 colon
[3] = system: SNB-75 CNS
[4] = system: SNB-19 CNS
[5] = system: U251 CNS
[6] = system: PC-3 prostate
[7] = system: SK-MEL-5 melanoma
[8] = system: UACC-62 melanoma
[9] = system: LOX IMVI melanoma
[10] = system: SK-MEL-28 melanoma
[11] = system: SK-MEL-2 melanoma
[12] = system: EKVX NSCLC
[13] = system: SN12C renal
[14] = system: UO-31 renal
[15] = system: TK-10 renal
[16] = system: ACHN renal
[17] = system: CAKI-1 renal
[18] = system: A498 renal
[19] = system: CCRF-CEM leukemia
[20] = system: MOLT-4 leukemia

Compound	growth [1]	growth [2]	growth [3]	growth [4]	growth [5]	growth [6]	growth [7]	growth [8]	growth [9]	growth [10]	growth [11]	growth [12]	growth [13]	growth [14]	growth [15]	growth [16]	growth [17]	growth [18]	growth [19]	growth [20]
CN(C)CCNc1nc2ccccc2c2c(=O)c3cc(F)ccc3sc12	22.7%	-3.23% (active)	54.9%	55.4%	41.4%	40.4%	83.5%	53.4%	-64.3% (active)	55.6%	87.3%	67.7%	50.8%	25.2%	55.4%	21.4%	14%	17.6%	24.4%	-3.39% (active)
COc1cc(/C=C/c2c(C(C)=O)c(C)nc3ccccc23)cc(OC)c1OC	25.4%	17.6%	-34.5% (active)	39.4%	39%	32.5%	31.4%	39.8%	38.9%	53.9%	47.9%	52.4%	35.3%	36.7%	78.8%	37.6%	24.7%	-23.8% (active)	21.3%	33.6%
c1ccc(CO[C@H]2CO[C@H]3[C@@H]2OC[C@@H]3Oc2ccc(Nc3ncnc4ccsc34)cc2)cc1	78.7%	81.9%	87.5%	82.7%	81.9%	80.3%	9.33% (active)	59.9%	78.8%	88.9%	84%	62.3%	69.3%	42%	99.6%	72.1%	74.7%	33.2%	77.7%	64.5%
COc1ccc(C(=O)/C=C/c2sc(Cl)nc2Cl)cc1	13.1%	31.9%	50.9%	68.9%	16.5%	52.3%	-39.1% (active)	58.8%	-49.9% (active)	53.2%	39.8%	65.2%	18%	51.9%	104%	-44.5% (active)	27.4%	93.2%	12.3%	11.6%
Cc1cccc(NCc2cn(-c3ccc(C(=O)O)cc3)nc2-c2ccc(C(=O)O)cc2)n1	107%	107%	87.4%	104%	108%	103%	103%	101%	100%	104%	120%	102%	101%	88%	102%	103%	95.7%	95.5%	104%	105%
Cc1cccc2c1S/C(=C/c1ccc([N+](=O)[O-])cc1)C2=O	100%	92.5%	82.4%	98.4%	78.4%	91.5%	99.4%	72.6%	93.1%	114%	103%	103%	98.8%	80.4%	166%	102%	90.6%	59.8%	101%	94.5%
O=C(/C=C/c1sc(Cl)nc1Cl)c1ccc(F)cc1	31.2%	84.5%	92.5%	90.8%	40.4%	88.5%	93.6%	93.3%	0.0946% (active)	97.2%	95.5%	88.8%	45.1%	85.4%	103%	22.4%	88.2%	91.9%	37.5%	48.5%
COc1ccc(/C=C/c2c(C(=O)/C=C/c3ccc(Cl)cc3)c(C)nc3ccccc23)cc1	-0.536% (active)	13.6%	50.6%	25%	19.4%	29.2%	39.2%	33.7%	-62.2% (active)	23.8%	45.7%	47.9%	17.2%	-21.3% (active)	56.2%	13.5%	29.5%	39.6%	5.29% (active)	4.01% (active)
O=C(O)CCC/C=C\C[C@H]1C=CC(=O)/C1=C/C[C@@H](O)CCc1cccc(C(F)(F)F)c1	-55.8% (active)	-8.89% (active)	72.8%	7.63% (active)	-71.1% (active)	-19.3% (active)	-85.9% (active)	-62.2% (active)	-60.9% (active)	-43.6% (active)	-6.24% (active)	37.9%	-24.7% (active)	-88.4% (active)	11.1%	-70.3% (active)	12.6%	-12% (active)	4.1% (active)	-8.07% (active)
CCCCn1c(-c2ccc(C(=O)O/N=C(\N)c3ccc(OC)cc3)cc2)nc(-c2ccccc2)c1-c1ccccc1	-47.5% (active)	21.8%	-31.1% (active)	23.9%	-52.6% (active)	-7.41% (active)	41.8%	29.1%	-93.1% (active)	47%	52.6%	-79.2% (active)	-62.7% (active)	-93.7% (active)	-78.8% (active)	-97.9% (active)	-46.3% (active)	20.9%	-48.7% (active)	-39.7% (active)
COc1cc(C(=O)N2N=C(c3ccc(S(C)(=O)=O)cc3)CC2c2ccco2)cc(OC)c1OC (stereo not given)	39.4%	24.9%	46.9%	75.9%	57.7%	51%	39.8%	29.3%	50.5%	89.2%	59.1%	86%	92.5%	18.6%	106%	48.5%	43.7%	76.7%	42%	41.5%
COc1nc2ccccc2cc1-c1nc2c(cnn2-c2ccc(Br)cc2)c(=O)[nH]1	24%	8.03% (active)	-12.9% (active)	21.5%	15.7%	13.6%	5.23% (active)	24.9%	31.7%	43.4%	24.3%	42.4%	33.2%	27.1%	40.6%	35.4%	29.4%	8.46% (active)	13.7%	47.7%
O=C(CCOCCNC(=O)COc1ccc2c(c1)OCC(c1ccc(F)cc1)C2=O)NCCCC(O)(P(=O)(O)O)P(=O)(O)O (stereo not given)	98.9%	104%	89.6%	99.6%	107%	102%	101%	105%	97.8%	108%	104%	94.5%	103%	95.3%	114%	102%	94.7%	89%	96.7%	99.3%
COc1ccc(C(Cc2ccccc2)NCCN2CCOCC2)cc1 (stereo not given)	99.8%	87.7%	97.4%	106%	108%	93.8%	108%	100%	91.4%	103%	95.9%	104%	99.6%	84.5%	95.4%	106%	98.8%	101%	113%	93.8%
CSc1nc2ccc(C)cc2cc1/C=N/O	86.7%	93.1%	59.2%	95.7%	78.6%	79%	90%	77%	91.9%	101%	74.7%	67.8%	91.9%	66.4%	101%	82.8%	80.4%	85.2%	105%	83%
O=S(=O)(Nc1ccc(-c2nc(-c3cccc(OCCN4CCOCC4)c3)c(-c3ccnc(Br)c3)[nH]2)cc1)c1ccccc1	8.1% (active)	2.67% (active)	6.55% (active)	48.2%	35.2%	15.9%	37.5%	28.7%	3.47% (active)	38.7%	24.8%	50.2%	51.5%	20.5%	48.2%	27.1%	28.2%	53%	15.1%	8.11% (active)

Compound	growth [1]	growth [2]	growth [3]	growth [4]	growth [5]	growth [6]	growth [7]	growth [8]	growth [9]	growth [10]	growth [11]	growth [12]	growth [13]	growth [14]	growth [15]	growth [16]	growth [17]	growth [18]	growth [19]	growth [20]
Nc1ccc(Sc2ccc([N+](=O)[O-])c3nonc23)cc1	58.2%	70.8%	90.7%	95.6%	90.9%	87.1%	88.1%	84.5%	80.3%	102%	96.1%	92.5%	93.7%	65.6%	111%	23%	103%	80.2%	27.7%	26.8%
C#C[C@]1(O)CC[C@H]2[C@@H]3CC=C4c5sc(Nc6cc(F)ccc6F)nc5CC[C@]4(C)[C@H]3CC[C@@]21C	-28.4% (active)	8.03% (active)	-28.6% (active)	6.38% (active)	-15.2% (active)	-8.02% (active)	13.2%	-36.2% (active)	-77.7% (active)	-44.9% (active)	-6.68% (active)	23.9%	-43.1% (active)	-98.3% (active)	18.5%	-68.2% (active)	-31.5% (active)	-13.4% (active)	4.58% (active)	6.12% (active)
CC(C)c1cc(C(C)C)c(S(=O)(=O)Oc2ccc(NC(=O)c3ccc(Cl)cc3)cc2)c(C(C)C)c1	20.2%	46.6%	64.9%	17.6%	20.9%	14%	31.4%	9.11% (active)	33.5%	56.8%	31.3%	19.4%	21.4%	29.9%	42.5%	15.4%	21.6%	17.7%	25.2%	17.6%
COC(=O)c1ccc2[nH]c(O)c(C(=Nc3ccc(N(C)C(=O)CN4CCN(C)CC4)cc3)c3ccccc3)c2c1	12.3%	21.3%	-4.83% (active)	42.6%	31.4%	36.3%	38.3%	74.6%	16.3%	29.3%	-4.99% (active)	54%	17.6%	16%	51.6%	7.31% (active)	4.65% (active)	-35.9% (active)	10.7%	12.1%
COc1ccc(C(=O)n2nc(-c3ccccc3)nc2N)cc1OC	96.8%	91.9%	81.1%	95.7%	90.4%	87.9%	93.3%	86.7%	91.7%	107%	103%	88.2%	90.5%	70.5%	112%	82.4%	84.3%	83.7%	86.8%	87.8%
O=C1CSC(c2c(Cl)cccc2Cl)N1c1nc(Cl)cc(=O)[nH]1 (stereo not given)	123%	111%	113%	103%	112%	73.1%	97%	102%	104%	115%	78.3%	119%	108%	79.8%	161%	111%	117%	121%	67.3%	171%
Cc1cc2[nH]c(=O)c3c4ncccc4cn3c2cc1C	5.25% (active)	-23.7% (active)	99.4%	50.2%	24.1%	57.1%	70%	-8.94% (active)	-83.3% (active)	95.1%	93.8%	60.9%	39.3%	37.1%	18.1%	32.2%	-24.7% (active)	105%	21.7%	19.4%
COc1cc2cc(Oc3ccc(NC(=O)Nc4ccc(F)c(C(F)(F)F)c4)cc3)c(C)nc2cc1OCCN1CCOCC1	13.6%	8.41% (active)	51.6%	25.1%	13.6%	5.95% (active)	-37.6% (active)	33.9%	12.8%	43.1%	14.8%	16.2%	11.6%	30.1%	35.1%	9.37% (active)	25.8%	38.7%	5.44% (active)	0.0203% (active)
Cc1ccc(C(=O)N/N=C/c2cccc(Oc3ccccc3)c2)cn1	38.5%	20%	65.7%	65.6%	58.9%	76.7%	47.4%	38.3%	63.9%	63.7%	44.5%	77.4%	68.6%	13.9%	83.3%	85.9%	22.9%	57.6%	82.3%	40%
CNc1ccc(Nc2cccc(C)c2)c2c1C(=O)c1ccccc1C2=O	85.1%	96.6%	96.3%	99.6%	95.4%	95%	91%	64.9%	81.5%	114%	60%	164%	80.4%	58.3%	100%	78.1%	131%	89.2%	102%	85.1%
Cc1ccc(C2CC(c3ccc(Nc4ccnc5cc(Cl)ccc45)cc3)=NN2C=O)cc1 (stereo not given)	18.6%	41.8%	76.3%	74.4%	58.6%	57.4%	10.4%	36.9%	34%	51.7%	72.2%	50.1%	55.1%	31.9%	83.2%	34.8%	49%	73.4%	28.2%	31.8%
Cc1ccc(C(=O)NN2C(=O)CSC2c2ccc(Cl)cc2)cn1 (stereo not given)	90.1%	105%	95.8%	85.6%	93.3%	87.5%	99.2%	93.5%	97.4%	90.8%	102%	110%	91.4%	21.8%	128%	96.5%	80.7%	164%	117%	82.2%
O=C(N/N=C/[C@H](O)[C@@H](O)[C@@H](O)[C@H](O)CO)c1ccc(NC(=O)c2cccnc2)cc1	105%	111%	92.6%	97.4%	102%	102%	104%	95.5%	104%	111%	109%	107%	99.4%	92.5%	106%	103%	101%	107%	103%	114%
N/C(=N\c1nc2ccccc2s1)NC(=O)Nc1cccc2ccccc12	18.9%	6.2% (active)	5.83% (active)	34.8%	14.4%	23.5%	14%	29.2%	41.5%	65.3%	38.7%	40.2%	44%	53.4%	55%	42.1%	29.5%	-10.8% (active)	12.2%	19.9%
Cc1nc(S(=O)(=O)c2ccccc2)c(S(=O)(=O)Cc2ccc([N+](=O)[O-])cc2)o1	82.5%	91.2%	72.9%	92.5%	98.8%	87.9%	95.9%	79.8%	89.6%	103%	89.2%	104%	89.9%	72.5%	105%	87.6%	95.6%	81.8%	82.8%	90.7%
